This is an account of results in PubChem BioAssay.

Inconclusive results are not listed. For part of these data: Potency and affinity values are given separately. The source made the active and inactive calls. Unless noted, no rule for the calls is given here.

The target of assay [1] is ATP-dependent translocase ABCB1 (Homo sapiens) (UniProt P08183). In words: MDR1 (ABCB1) efflux transporter inhibition, cell-based (AID 377; in the data active = fluorescence slope change above about 50%). To be noted: MDR1-expressing cells, fluorescent substrate accumulation slope; stronger effect = higher value; concentration not given here.
Assay [2] in a line: polyglutamine-triggered caspase-3 activation inhibitors, cell-based (AID 1583). As to conditions: polyglutamine-induced caspase-3 activation, cell assay; stronger effect = higher value;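 tested at 10 µM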.
Assay [3] is described as follows: suppressors of polyQ aggregation in yeast, 75Q-TubU reporter (AID 1593). As to conditions: Yeast 75Q polyglutamine aggregation reporter.
Assay [4] is described as follows: rescue of polyQ-huntingtin neuronal dysfunction in worms, whole organism, C. elegans mechanosensory neurons, N-terminal huntingtin (AID 1599). As to conditions: touch response, stronger effect = higher value.
Assay [5] can be described thus: inhibitors of mitochondrial cytochrome c release, biochemical, purified mitochondria (AID 1603).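 Also: mouse liver mitochondria challenged with calcium chloride; signal normalized to the plate average as 100%.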 To be noted: stronger effect = lower value.
Assay [6] in a line: inhibitors of polyQ protein aggregation (AID 1604). To be noted: polyglutamine-induced protein aggregation inhibition assay; stronger effect = higher value; tested at 2.5 µM.
Assay [7] is described as follows: enhancers of glutamate uptake in motor neurons, MN-1 cell line (AID 1612).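 Also: tested at 1 µM final; 0% = mean of DMSO vehicle wells on each plate; positive means more glutamate uptake than control and negative means less.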 To be noted: MN-1 motor neuron cells, stronger effect = higher value.
Assay [8] is described as follows: reducers of polyQ inclusions in PC12 cells, cell-based, NGF-treated PC12, GFPQ80 (AID 1614).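 Also: lower means fewer inclusions and 0 means no inclusions at all.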 To be noted: PC12 NGF-treated GFP-polyQ80 inclusion reduction.
The nature of assay [9]: suppressors of polyglutamine aggregation in yeast, 75Q-TubH (AID 1616). As to conditions: S. cerevisiae 75Q-TubH polyglutamine aggregation suppression; stronger effect = higher value.
Assay [10] in a line: hESC survival regulators, cell-based (AID 493140).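 Also: cells exposed to compounds for four days before counting.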 To be noted: human embryonic stem cell survival screen; stronger effect = higher value.
Assay [11] can be described thus: circadian clock period modulators, cell-based, LOPAC library, luminescence reporter (AID 2774).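 Also: values are relative to mean of DMSO wells on each plate.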 As to conditions: circadian reporter cells, at 7 µM, actives lie on both sides.

ATP-dependent translocase ABCB1 (Homo sapiens), sequence (P08183 whole entry, looked up): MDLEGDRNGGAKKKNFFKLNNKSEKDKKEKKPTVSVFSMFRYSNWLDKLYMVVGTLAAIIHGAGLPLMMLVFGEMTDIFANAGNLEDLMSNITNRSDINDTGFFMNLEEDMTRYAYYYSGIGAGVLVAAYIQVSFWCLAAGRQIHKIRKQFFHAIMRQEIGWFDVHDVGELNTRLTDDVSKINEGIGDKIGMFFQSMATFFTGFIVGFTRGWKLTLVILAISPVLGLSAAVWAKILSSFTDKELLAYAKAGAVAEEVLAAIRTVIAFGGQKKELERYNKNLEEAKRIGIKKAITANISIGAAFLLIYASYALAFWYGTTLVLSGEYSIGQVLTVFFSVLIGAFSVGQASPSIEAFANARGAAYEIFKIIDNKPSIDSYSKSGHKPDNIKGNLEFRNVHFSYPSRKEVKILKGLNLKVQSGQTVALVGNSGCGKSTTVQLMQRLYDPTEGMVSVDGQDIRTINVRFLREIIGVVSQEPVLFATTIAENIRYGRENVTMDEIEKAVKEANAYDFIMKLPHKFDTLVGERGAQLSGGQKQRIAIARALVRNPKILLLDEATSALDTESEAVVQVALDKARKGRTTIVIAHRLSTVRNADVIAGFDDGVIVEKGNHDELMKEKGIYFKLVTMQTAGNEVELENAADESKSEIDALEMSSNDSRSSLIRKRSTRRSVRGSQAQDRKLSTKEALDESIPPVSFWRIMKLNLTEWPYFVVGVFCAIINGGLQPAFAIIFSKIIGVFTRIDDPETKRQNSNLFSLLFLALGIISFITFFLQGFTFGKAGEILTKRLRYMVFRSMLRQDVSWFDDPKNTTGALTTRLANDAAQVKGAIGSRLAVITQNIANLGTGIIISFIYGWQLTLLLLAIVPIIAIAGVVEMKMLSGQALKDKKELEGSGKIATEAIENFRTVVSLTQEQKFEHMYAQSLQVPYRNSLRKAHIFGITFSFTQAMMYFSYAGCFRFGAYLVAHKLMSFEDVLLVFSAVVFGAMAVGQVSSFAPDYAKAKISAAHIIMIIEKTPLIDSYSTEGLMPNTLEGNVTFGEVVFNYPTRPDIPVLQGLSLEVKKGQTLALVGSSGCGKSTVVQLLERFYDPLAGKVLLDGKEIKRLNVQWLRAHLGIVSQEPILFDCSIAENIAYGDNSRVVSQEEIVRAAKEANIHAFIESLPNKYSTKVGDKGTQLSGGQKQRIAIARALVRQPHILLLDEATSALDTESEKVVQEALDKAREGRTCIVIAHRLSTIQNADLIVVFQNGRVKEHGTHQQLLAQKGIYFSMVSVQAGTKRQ

As to `CN1CCC(OC(c2ccccc2)c2ccccc2)CC1`, the fluorescence slope change in [1] is 7.9% (inactive). The inhibition (commonly the change of the read-out against control, counted positive when it falls) in assay [2] is -34.9%. The compound further displayed a score in [3] of 1.74. In addition, in assay [4], the rescue above control was -9.83. For the same compound, the cytochrome c release ratio in assay [5] is 1.09. For the same compound, in assay [6], the inhibition of aggregation was 81.6%. Also, in assay [7], the glutamate uptake change amounted to 17.3%. In assay [8], this compound registered an inclusion score of 2. In [9], the aggregation suppression score came to 1.27. In addition, in [10], the survival was 4.58 (inactive).

Consider `COc1ccc(NS(=O)(=O)c2ccc(N)cc2)nn1`, for which, in assay [1], the fluorescence slope change is -40.8% (inactive). In addition, the inhibition in [2] worked out at 24%. The compound also gave a score in assay [3] of 1.56. In assay [4], this compound displayed a rescue above control of 12.3. The cytochrome c release ratio in [5] was 0.95. In assay [6], the inhibition of aggregation was -3.03%. Moreover, the glutamate uptake change in [7] was determined as 8.78%. In addition, the inclusion score in [8] is 2. In assay [9], this compound showed an aggregation suppression score of 1.18.

Take `Cn1cnc2c1c(=O)[nH]c(=O)n2C`: in assay [2], the inhibition stood at 30.4%. The compound also yielded a score in [3] of 1.43. Moreover, the rescue above control in assay [4] is -0.5. Further, the cytochrome c release ratio in assay [5] amounted to 0.76. The inhibition of aggregation in assay [6] was determined as 28.1%. In addition, the glutamate uptake change in assay [7] was -19.3%. This compound showed an inclusion score in [8] of 1.5. For the same compound, the aggregation suppression score in assay [9] was 1.09. Also, the period change in [11] was -0.055 h (inactive). Moreover, in assay [10], the survival is 3.33 (inactive).

For the compound `CCOC(=O)[C@H](CCc1ccccc1)N[C@@H](C)C(=O)N1CCC[C@H]1C(=O)O`, in assay [1], the fluorescence slope change is 54.7% (active). Besides, the inhibition in assay [2] turned out to be 21.1%. Also, the score in assay [3] was 1.21. This compound gave a rescue above control in [4] of 6.04. For the same compound, the cytochrome c release ratio in assay [5] is 1.13. Moreover, the inhibition of aggregation in assay [6] was 72.2%. In addition, the glutamate uptake change in assay [7] is -6.34%. The compound also showed an inclusion score in [8] of 2. This compound returned an aggregation suppression score in assay [9] of 1.1.

As to `CCCN(CCC)C(=O)C(CCC(=O)O)NC(=O)c1ccccc1` (stereo not drawn), the inhibition in [2] was determined as 14.9%. In [3], this compound displayed a score of 1.14. The rescue above control in assay [4] is -3.65. Also, the cytochrome c release ratio in assay [5] is 1.15. Besides, in [6], the inhibition of aggregation is 68.3%. In addition, the glutamate uptake change in [7] was found to be 11.9%. This compound showed an inclusion score in [8] of 1. Moreover, in assay [9], the aggregation suppression score worked out at 1.2. Moreover, in assay [11], the period change is 0.02 h (inactive). Further, the survival in assay [10] is 19.6 (inactive).

As to `CC(C(=O)O)c1ccc(C(=O)c2cccs2)cc1` (stereo not drawn), the fluorescence slope change in assay [1] was 12.2% (inactive). Also, the inhibition in assay [2] was determined as 7.38%. The score in assay [3] was found to be 0.92. Also, the rescue above control in [4] was -0.97. Besides, the cytochrome c release ratio in assay [5] came out at 1.35. Also, the inhibition of aggregation in assay [6] amounted to 91.6%. Also, the glutamate uptake change in [7] worked out at 15.6%. In assay [8], this compound showed an inclusion score of 2. Moreover, in assay [9], the aggregation suppression score worked out at 0.589. The survival in assay [10] is 6.67 (inactive).

For `Nc1ccc(S(=O)(=O)NC(=O)c2ccccc2)cc1`, the fluorescence slope change in assay [1] was 30% (inactive). For the same compound, in assay [2], the inhibition was determined as 20.3%. Moreover, in assay [3], the score is 1.2. Moreover, the rescue above control in assay [4] is -4.53. Further, the cytochrome c release ratio in assay [5] amounted to 0.95. In assay [6], the inhibition of aggregation turned out to be 47.9%. In addition, the glutamate uptake change in [7] was -23.6%. In [8], this compound displayed an inclusion score of 2. Besides, the aggregation suppression score in assay [9] is 1.16. Further, the survival in assay [10] is 3 (inactive).

As for `CCCCOc1ccc(CC(=O)NO)cc1`, the fluorescence slope change in assay [1] is 103% (active). Further, the inhibition in assay [2] was -8.34%. In [3], this compound yielded a score of 1.21. Further, the rescue above control in assay [4] is -4.19. Besides, in [5], the cytochrome c release ratio was found to be 1.09. In addition, in assay [6], the inhibition of aggregation was 43.1%. Further, the glutamate uptake change in assay [7] is 0.25%. Also, the inclusion score in [8] came out at 2. Further, the aggregation suppression score in [9] is 1.14. Moreover, the survival in assay [10] is 12.2 (inactive).

As to `Nc1ccc(S(=O)(=O)Nc2ccccn2)cc1`, in assay [1], the fluorescence slope change was 12.6% (inactive). In [2], the inhibition was -3.18%. For the same compound, in [3], the score turned out to be 1.17. Moreover, the rescue above control in assay [4] turned out to be 5.7. For the same compound, the cytochrome c release ratio in assay [5] came out at 0.88. Besides, in [6], the inhibition of aggregation is 24.2%. Further, the glutamate uptake change in assay [7] was -8.49%. In addition, the inclusion score in assay [8] turned out to be 2. This compound displayed an aggregation suppression score in [9] of 1.05. For the same compound, the survival in assay [10] was 9.08 (inactive).

`c1ccc(CN(CC2=NCCN2)c2ccccc2)cc1`: the fluorescence slope change in [1] is 118% (active). In addition, the inhibition in [2] worked out at 9.99%. In [3], this compound had a score of 1.33. The rescue above control in assay [4] was -13.1. In addition, the cytochrome c release ratio in [5] worked out at 1.08. Further, the inhibition of aggregation in assay [6] is 71.4%. The glutamate uptake change in assay [7] was 16%. Also, the inclusion score in [8] amounted to 2. The aggregation suppression score in assay [9] came to 1.29. For the same compound, the survival in assay [10] is 15 (inactive).

For the compound `COc1cnc(NS(=O)(=O)c2ccc(N)cc2)nc1`, the fluorescence slope change in assay [1] was 9.5% (inactive). Besides, the inhibition in [2] came out at 4.47%. In [3], this compound registered a score of 1.34. Moreover, in assay [4], the rescue above control is -2.23. Also, in assay [5], the cytochrome c release ratio is 0.79. The inhibition of aggregation in assay [6] amounted to 77.5%. Besides, the glutamate uptake change in [7] was -0.58%. Also, the inclusion score in assay [8] is 2. In [9], this compound registered an aggregation suppression score of 1.45. For the same compound, the survival in [10] is 4.42 (inactive).
